Experiment [1] has as its target Paired box protein Pax-6 (Homo sapiens) (UniProt P26367). Briefly: ATG_Pax6_CIS: Attagene CIS-FACTORIAL HepG2 Assay for human Paired Box 6 (PAX6) (AID 2282956). As to conditions: HepG2 CIS-FACTORIAL PAX6 reporter transcription, RNA readout; actives raise or lower the signal. A digest of the protocol:
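DMSO-referenced bidirectional fits of reporter mRNA fluorescence; HepG2 with transient cis-promoter MRTUs, 24 h post-dose, RT-PCR plus capillary electrophoresis detection.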

The nature of experiment [2]: ATG_PPRE_CIS: Attagene CIS-FACTORIAL HepG2 Assay for human Peroxisome Proliferator-activated Response Element (PPRE) (AID 2282958). Conditions: HepG2 PPRE cis-element reporter, Attagene transcription factor profiling; actives raise or lower the signal. In short, it runs like this:
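PPRE activity in HepG2: transient cis-reporter transfection, 24 h compound incubation, reporter mRNA by RT-PCR and CE fluorescence; gain/loss fitted against DMSO.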

Experiment [3] in a line: ATG_Sox_CIS: Attagene CIS-FACTORIAL HepG2 Assay for human SRY-box transcription factor (SOX) (AID 2282960). Conditions: HepG2 Attagene cis-factorial SOX reporter, mRNA; actives raise or lower the signal. In short, it runs like this: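 HepG2, cis reporter units, 24 h exposure. Reporter mRNA: RT-PCR → FAM labelling → HpaI → CE fluorescence. Bidirectional fit vs DMSO.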
Experiment [4] concerns the target Transcription factor Sp1 (Homo sapiens) (UniProt P08047). Briefly: ATG_Sp1_CIS: Attagene CIS-FACTORIAL HepG2 Assay for human Specificity Protein 1 (Sp1) (AID 2282961). Conditions: HepG2 Sp1 cis-reporter transcription, actives raise or lower the signal. A digest of the protocol: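 Liver-derived HepG2 cells, cis-element reporter library, 24 h treatment; RNA isolated, cDNA amplified with reporter-specific primers, FAM-labeled fragments sized on capillary analyzer. DMSO baseline, bidirectional curve fit.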

Experiment [5] can be described thus: ATG_SREBP_CIS: Attagene CIS-FACTORIAL HepG2 Assay for human Sterol Regulatory Element Binding (SREBP) (AID 2282962). As to conditions: HepG2 Attagene cis-factorial SREBP reporter, mRNA; actives raise or lower the signal. A digest of the protocol:
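In this cis-format assay, HepG2 liver cells express reporters controlled by promoter elements responsive to native transcription factors. Exposure lasts 24 h; reporter mRNA fluorescence from capillary electrophoresis gives the signal, fitted bidirectionally against DMSO.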

Experiment [6] deals with Signal transducer and activator of transcription 3 (Homo sapiens) (UniProt P40763). Briefly: ATG_STAT3_CIS: Attagene CIS-FACTORIAL HepG2 Assay for human Signal Transducer and Activator of Transcription 3 (STAT3) (AID 2282963). As to conditions: HepG2, Attagene cis-factorial STAT3 reporter transcription; actives raise or lower the signal. In short, it runs like this: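 Cis-factorial format: endogenous transcription factors in HepG2 drive transfected reporter units. After 24 h treatment, reporter RNA was reverse-transcribed, amplified, FAM-labelled and HpaI-digested before CE analysis; activity scored in both directions against DMSO.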
Sequence of Signal transducer and activator of transcription 3 (Homo sapiens) (P40763 whole entry, looked up): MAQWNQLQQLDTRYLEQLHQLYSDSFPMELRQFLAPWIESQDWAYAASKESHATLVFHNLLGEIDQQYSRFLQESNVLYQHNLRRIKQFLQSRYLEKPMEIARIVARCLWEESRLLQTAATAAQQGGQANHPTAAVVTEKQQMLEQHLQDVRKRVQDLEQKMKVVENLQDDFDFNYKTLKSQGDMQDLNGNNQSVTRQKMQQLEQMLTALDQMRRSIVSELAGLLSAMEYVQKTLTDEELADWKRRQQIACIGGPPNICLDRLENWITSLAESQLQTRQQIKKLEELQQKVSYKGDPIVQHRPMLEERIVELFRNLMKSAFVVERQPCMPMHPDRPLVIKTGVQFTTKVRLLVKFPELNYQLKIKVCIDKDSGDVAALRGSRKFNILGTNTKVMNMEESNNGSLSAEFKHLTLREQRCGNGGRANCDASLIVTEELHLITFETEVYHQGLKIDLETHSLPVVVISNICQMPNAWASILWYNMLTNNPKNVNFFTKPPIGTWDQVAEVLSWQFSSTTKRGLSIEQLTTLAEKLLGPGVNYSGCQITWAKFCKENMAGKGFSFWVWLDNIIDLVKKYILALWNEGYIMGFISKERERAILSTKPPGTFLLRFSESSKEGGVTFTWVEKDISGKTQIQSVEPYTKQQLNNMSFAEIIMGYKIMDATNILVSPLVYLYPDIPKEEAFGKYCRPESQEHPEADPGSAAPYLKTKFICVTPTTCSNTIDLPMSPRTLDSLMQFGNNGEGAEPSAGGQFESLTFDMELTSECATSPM

A short description of experiment [7]: ATG_TA_CIS: Attagene CIS-FACTORIAL HepG2 Assay for human TA Basal Promoter (AID 2282964). As to conditions: HepG2 Attagene CIS-factorial TA basal promoter reporter; actives raise or lower the signal. A digest of the protocol: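 Read-out: fluorescent reporter-transcript fragments resolved by capillary electrophoresis after RT-PCR and HpaI digestion. Source: HepG2 cells carrying transiently transfected multi-reporter cis constructs, treated 24 h. Endpoint fitted bidirectionally relative to DMSO.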

Experiment [8] is described as follows: ATG_TCF_b_cat_CIS: Attagene CIS-FACTORIAL HepG2 Assay for human T-Cell-Factor with beta-catenin (TCF/b-cat) (AID 2282965). Conditions: HepG2 TCF/beta-catenin cis-reporter transcription, actives raise or lower the signal. In short, it runs like this: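 Endogenous transcription factor activity is captured through cis-promoter reporter constructs transiently introduced into human HepG2 liver cells. Induced reporter mRNA is measured after 24 h and fitted bidirectionally relative to DMSO.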

Experiment [9] can be described thus: ATG_TAL_CIS: Attagene CIS-FACTORIAL HepG2 Assay for human TAL Basal Promoter (AID 2282966).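 Also: background control endpoint measuring basal TAL promoter reporter mRNA not a specific factor.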 As to conditions: HepG2 Attagene cis-factorial TAL promoter reporter; actives raise or lower the signal. In short, it runs like this: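 Endogenous transcription-factor activity is sensed in HepG2 cells through transfected cis-promoter reporter constructs. After 24 h dosing, reporter transcripts are quantified by RT-PCR and capillary electrophoresis. Gain or loss of signal is fitted relative to DMSO.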

The nature of experiment [10]: ATG_TGFb_CIS: Attagene CIS-FACTORIAL HepG2 Assay for human Transforming Growth Factor (TGF) (AID 2282967). Conditions: HepG2 Attagene CIS TGFb reporter, mRNA transcription; actives raise or lower the signal. A digest of the protocol: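 Transient MRTU transfection of HepG2 (FuGene 6). Dose 24 h. TriZol RNA, oligo(dT) RT, PCR, 6-FAM primer extension, HpaI cut, CE. Bidirectional fit, DMSO = baseline.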

Experiment [11] in a line: ATG_VDRE_CIS: Attagene CIS-FACTORIAL HepG2 Assay for human Vitamin D Receptor Element (VDRE) (AID 2282968). Conditions: HepG2 VDRE cis-reporter transcription, actives raise or lower the signal. In short, it runs like this: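 Measures endogenous factor activity through cis-element-driven reporter transcripts in transiently transfected HepG2. Cells are treated 24 h; reporter mRNA is quantified by RT-PCR and capillary electrophoresis; fitting is bidirectional.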

In experiment [12] the target is Estrogen receptor (Homo sapiens) (UniProt P03372). In words: ATG_ERa_TRANS: Attagene TRANS-FACTORIAL HepG2 Assay for human Estrogen Receptor alpha (ERa) (AID 2282970; active = hit-call score of the fitted dose curve at least 0.9, where 1 is the maximum). Conditions: HepG2 Attagene TRANS ERa GAL4 reporter, mRNA. A digest of the protocol: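 Transfected HepG2 cells carrying GAL4-UAS-driven reporter units were dosed for 24 hours. Total RNA was reverse-transcribed, reporter sequences PCR-amplified, FAM-labelled, HpaI-digested and resolved by capillary electrophoresis. Increases over DMSO control defined activity.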
Sequence of Estrogen receptor (Homo sapiens) (P03372 whole entry, looked up, the tested form may be a part): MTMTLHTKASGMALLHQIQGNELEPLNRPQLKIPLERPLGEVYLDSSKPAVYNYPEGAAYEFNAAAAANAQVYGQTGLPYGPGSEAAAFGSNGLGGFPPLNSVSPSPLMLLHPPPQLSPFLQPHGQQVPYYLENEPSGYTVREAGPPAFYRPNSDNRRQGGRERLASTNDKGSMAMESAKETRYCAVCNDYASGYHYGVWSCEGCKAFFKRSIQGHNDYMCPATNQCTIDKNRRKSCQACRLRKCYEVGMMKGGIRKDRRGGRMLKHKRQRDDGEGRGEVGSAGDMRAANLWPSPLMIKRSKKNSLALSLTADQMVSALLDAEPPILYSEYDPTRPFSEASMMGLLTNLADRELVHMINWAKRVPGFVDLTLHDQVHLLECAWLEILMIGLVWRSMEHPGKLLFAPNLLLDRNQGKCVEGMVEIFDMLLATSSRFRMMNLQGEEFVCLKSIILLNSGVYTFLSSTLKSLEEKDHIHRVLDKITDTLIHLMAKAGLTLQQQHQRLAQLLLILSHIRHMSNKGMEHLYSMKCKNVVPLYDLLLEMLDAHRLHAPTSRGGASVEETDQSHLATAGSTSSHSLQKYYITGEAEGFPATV

Experiment [13] has as its target X-box-binding protein 1 (Homo sapiens) (UniProt P17861). Briefly: ATG_Xbp1_CIS: Attagene CIS-FACTORIAL HepG2 Assay for human X-box Binding Protein 1 (XBP1) (AID 2282972). Conditions: HepG2 XBP1 cis-element reporter, Attagene multiplex; actives raise or lower the signal. A digest of the protocol:
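Changes in reporter transcript abundance, read by RT-PCR and capillary electrophoresis, reflect endogenous transcription factor activity. Transfected HepG2 cells received compound for 24 hours; DMSO defined baseline for bidirectional analysis.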

Experiment [14] is described as follows: ATG_GAL4_TRANS: Attagene TRANS-FACTORIAL HepG2 Assay for GAL4 (Internal Marker) (AID 2282976; active = hit-call score of the fitted dose curve at least 0.9, where 1 is the maximum). As to conditions: HepG2 Attagene TRANS GAL4 internal marker reporter. In short, it runs like this: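 Fluorescence from capillary electrophoresis of labelled RT-PCR products quantifies reporter mRNA induction after 24 h dosing of HepG2 cells carrying transfected GAL4-UAS reporter transcription units. Vehicle DMSO serves as baseline.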

Experiment [15] is described as follows: ATG_PXRE_CIS: Attagene CIS-FACTORIAL HepG2 Assay for human Pregnane X Receptor Element (PXRE) (AID 2282957). As to conditions: HepG2 Attagene CIS-FACTORIAL PXRE reporter, mRNA; actives raise or lower the signal. In short, it runs like this:
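Endogenous transcription factor activity in HepG2 was gauged through induction of reporter mRNA driven by a cis-regulating promoter element, sampled 24 h post-treatment. Activity was fitted in both directions against DMSO negative control.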

Experiment [16] in a line: ATG_RORE_CIS: Attagene CIS-FACTORIAL HepG2 Assay for human RAR-related Orphan Receptor Element (RORE) (AID 2282959). Conditions: HepG2 Attagene cis-factorial RORE reporter, mRNA; actives raise or lower the signal. In short, it runs like this:
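A 24-hour exposure of transfected HepG2 hepatoma cells precedes RNA isolation and reporter RT-PCR. Labeled products are digested with HpaI and resolved by capillary electrophoresis, with gain or loss of signal scored relative to DMSO.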

Experiment [17] concerns the target Steroid hormone receptor ERR1 (Homo sapiens) (UniProt P11474). In words: ATG_ERRa_TRANS: Attagene TRANS-FACTORIAL HepG2 Assay for human Estrogen-Related Receptor alpha (ERRa) (AID 2282971; active = hit-call score of the fitted dose curve at least 0.9, where 1 is the maximum). As to conditions: HepG2 Attagene TRANS reporter, ERRa transactivation. A digest of the protocol: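 HepG2 cells were transiently transfected with multiple GAL4-UAS reporter units, then dosed with compound for 24 h. Total RNA was reverse-transcribed, reporter cDNA PCR-amplified and fluorescently labelled, and fragments resolved by capillary electrophoresis; induction was compared with DMSO.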

Experiment [18] in a line: ATG_M_19_TRANS: Attagene TRANS-FACTORIAL HepG2 Assay for M19 Transcription Factor (Internal Marker) (AID 2282974; active = hit-call score of the fitted dose curve at least 0.9, where 1 is the maximum). As to conditions: HepG2 Attagene TRANS-FACTORIAL M19 internal marker reporter. A digest of the protocol:
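Transfected HepG2 (GAL4-UAS MRTUs), 24 h compound, TriZol RNA, DNase-treated RT, reporter PCR, FAM label, HpaI digest, CE fluorescence; gain vs DMSO.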

Outcome and AC50 data for ten compounds are collected here from PubChem BioAssay (EPA / NIEHS).

Results filed as inconclusive are left out. The source made the active and inactive calls. The calls were made as follows, unless noted: active = hit-call score of the fitted dose curve at least 0.9, where 1 is the maximum; inactive = score below 0.9.

The term AC50 denotes the concentration at which the activity in the assay is half-maximal.

Sequence of Paired box protein Pax-6 (Homo sapiens) (P26367 whole entry, looked up): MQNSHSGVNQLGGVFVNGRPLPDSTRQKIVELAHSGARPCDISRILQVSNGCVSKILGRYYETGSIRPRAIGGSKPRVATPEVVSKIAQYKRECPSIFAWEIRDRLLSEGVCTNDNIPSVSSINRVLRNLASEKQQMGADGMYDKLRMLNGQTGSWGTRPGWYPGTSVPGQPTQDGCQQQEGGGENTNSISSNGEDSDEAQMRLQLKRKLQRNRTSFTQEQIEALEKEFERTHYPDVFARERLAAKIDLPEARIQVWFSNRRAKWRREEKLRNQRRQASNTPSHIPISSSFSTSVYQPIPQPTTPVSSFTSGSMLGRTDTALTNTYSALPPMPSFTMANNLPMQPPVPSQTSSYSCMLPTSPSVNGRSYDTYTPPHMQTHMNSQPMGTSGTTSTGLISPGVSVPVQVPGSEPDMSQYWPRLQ
Sequence of X-box-binding protein 1 (Homo sapiens) (P17861 whole entry, looked up): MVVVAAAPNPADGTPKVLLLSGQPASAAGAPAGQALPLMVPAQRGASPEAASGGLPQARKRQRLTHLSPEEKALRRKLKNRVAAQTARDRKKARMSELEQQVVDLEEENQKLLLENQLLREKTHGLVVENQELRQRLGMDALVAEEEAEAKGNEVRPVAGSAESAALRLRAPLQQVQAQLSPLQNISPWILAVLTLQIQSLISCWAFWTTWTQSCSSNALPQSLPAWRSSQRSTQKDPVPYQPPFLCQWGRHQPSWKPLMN
Sequence of Transcription factor Sp1 (Homo sapiens) (P08047 whole entry, looked up, the tested form may be a part): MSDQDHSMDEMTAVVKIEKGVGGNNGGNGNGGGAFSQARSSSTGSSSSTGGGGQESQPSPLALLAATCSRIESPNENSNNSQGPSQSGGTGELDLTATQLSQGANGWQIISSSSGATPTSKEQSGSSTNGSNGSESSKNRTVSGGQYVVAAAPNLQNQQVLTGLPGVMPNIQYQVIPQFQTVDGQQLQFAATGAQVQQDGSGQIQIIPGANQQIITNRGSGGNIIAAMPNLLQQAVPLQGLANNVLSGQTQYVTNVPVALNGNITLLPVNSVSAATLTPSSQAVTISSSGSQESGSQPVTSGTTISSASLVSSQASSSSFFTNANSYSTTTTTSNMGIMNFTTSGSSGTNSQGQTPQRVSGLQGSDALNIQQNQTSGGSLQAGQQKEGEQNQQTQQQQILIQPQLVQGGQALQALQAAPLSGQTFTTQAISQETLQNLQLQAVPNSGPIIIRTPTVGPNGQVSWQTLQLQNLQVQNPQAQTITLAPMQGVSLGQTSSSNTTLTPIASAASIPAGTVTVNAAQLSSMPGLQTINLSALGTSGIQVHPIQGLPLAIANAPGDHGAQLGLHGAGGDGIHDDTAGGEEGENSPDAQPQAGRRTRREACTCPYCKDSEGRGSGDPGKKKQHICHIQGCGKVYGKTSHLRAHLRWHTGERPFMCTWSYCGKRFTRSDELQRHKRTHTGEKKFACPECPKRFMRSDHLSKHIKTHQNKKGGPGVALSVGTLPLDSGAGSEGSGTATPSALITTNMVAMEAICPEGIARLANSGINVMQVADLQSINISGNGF
Sequence of Steroid hormone receptor ERR1 (Homo sapiens) (P11474 whole entry, looked up, the tested form may be a part): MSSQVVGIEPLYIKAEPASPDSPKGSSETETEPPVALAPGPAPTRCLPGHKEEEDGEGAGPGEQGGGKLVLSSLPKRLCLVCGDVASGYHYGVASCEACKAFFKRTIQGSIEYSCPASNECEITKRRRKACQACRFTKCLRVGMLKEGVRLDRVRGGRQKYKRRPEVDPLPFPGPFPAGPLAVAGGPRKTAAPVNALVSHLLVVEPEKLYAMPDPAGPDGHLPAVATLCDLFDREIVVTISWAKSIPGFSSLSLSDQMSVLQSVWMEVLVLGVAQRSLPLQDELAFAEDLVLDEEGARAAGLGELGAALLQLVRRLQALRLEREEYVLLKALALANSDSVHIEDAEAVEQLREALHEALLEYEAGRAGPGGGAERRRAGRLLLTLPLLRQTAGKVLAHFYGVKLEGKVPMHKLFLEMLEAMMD

Consider `Cc1cc(C)c(C=O)c(C)c1`, for which the compound was classed as inactive in experiment [1], in experiment [2], in [3], in experiment [4], in experiment [5] and in [6]. Further, the call in [7], in [8], in experiment [9], in experiment [10], in [12] and in experiment [13] was inactive. In addition, the result in [14] was inactive. Moreover, in experiment [11], the AC50 was 3.24 µM (active).
For the compound `COC(=O)c1ccccc1C`, the call in experiment [1], in [16], in [3], in [4], in experiment [5] and in experiment [6] was inactive. Also, the compound was classed as inactive in experiment [7], in experiment [8], in experiment [9] and in experiment [13]. Besides, the AC50 in experiment [15] is 40.6 µM (active).
On to `Cc1ccc(S(=O)(=O)N=C=O)cc1`, for which the compound was classed as inactive in experiment [1], in experiment [2], in experiment [16], in experiment [3], in experiment [4] and in [5]. Moreover, the compound was classed as inactive in experiment [6], in experiment [7], in experiment [8], in experiment [9], in experiment [10] and in experiment [11]. Moreover, the compound was classed as inactive in [12], in experiment [17] and in experiment [14].
Take `CCCCCC(=O)OCC`: the call in experiment [1], in [15], in [16], in [3], in [4] and in [5] was inactive. For the same compound, the outcome in experiment [6], in [8], in [9], in experiment [10], in [11] and in [13] was inactive. Moreover, the compound was called inactive in [14].
`O=C(O)c1ccc2c(c1)C(=O)OC2=O`: the compound was classed as inactive in [1], in [15], in experiment [3], in experiment [4], in [5] and in experiment [6]. Besides, the compound was classed as inactive in [7], in [8], in experiment [9], in experiment [10], in experiment [11] and in [13]. The call in [18] and in experiment [14] was inactive.
For the compound `CCCCCCCCCCCC(=O)N(C)CC(=O)O`, the outcome in experiment [1], in [3], in experiment [4], in experiment [5], in [7] and in experiment [8] was inactive. Besides, the call in [9], in [10], in experiment [11], in experiment [12], in [13] and in experiment [14] was inactive. Further, the figures for the AC50 in experiment [2] and in [16] were 8.09 µM (active) and 19.6 µM (active), respectively.
For `[Cl][Eu]([Cl])[Cl]`, the outcome in experiment [1], in experiment [3], in [4], in [5], in experiment [6] and in experiment [8] was inactive. In addition, the compound was classed as inactive in [9], in [10], in experiment [11] and in experiment [13]. Also, the AC50 in experiment [12] was 36.6 µM (active).
Take `CCCCCCCCCCCCC`: the call in [1], in experiment [15], in experiment [16], in experiment [3], in experiment [4] and in [5] was inactive. Besides, the compound was called inactive in experiment [6], in [7], in experiment [8], in experiment [9], in experiment [10] and in experiment [11]. Moreover, the compound was classed as inactive in experiment [12], in experiment [13] and in experiment [14].
For `C=CCNCC=C`, the call in experiment [1], in experiment [3], in experiment [4], in [5], in experiment [6] and in experiment [7] was inactive. Besides, the compound was called inactive in [8], in [9], in [10], in experiment [11] and in [12]. For the same compound, the half-maximal activity concentration (AC50) in experiment [15] is 52.1 µM (active).
On to `CCCCCCCCCCCC(=O)OCC`, for which the compound was classed as inactive in [1], in experiment [15], in experiment [16], in experiment [3], in experiment [4] and in experiment [5]. The compound was called inactive in [6], in experiment [8], in experiment [9], in experiment [10], in experiment [11] and in experiment [12]. Further, the compound was classed as inactive in [18].
